Screening results deposited in PubChem BioAssay by Broad Institute.
Shown is part of a subset that was picked to be rich in hits.
Tgondii IFNg: T. gondii growth inhibition with IFN-gamma, primary screen, cell-based; Toxoplasma gondii growth in IFN-gamma-treated host cells; stronger effect = lower value; activity change, negative = inhibition, % (test concentration not listed); 69,000 compounds, 3.8% hits; AID 1259416, 2018; in the data active means activity change below about -70%, passing the limit was not always enough;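 further: host cells are HeLa cells infected with Toxoplasma gondii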
* = called active by the depositor; i = inactive; ! = not active in a repeat.

SMILES | Tgondii IFNg
COc1ccc(OC)c(CNc2nc(-c3nnc(-c4ccc(C)cc4)o3)nc3ccccc23)c1 | -42.4
Cc1cc(C)n(CCNC(=O)c2cccc3c2NCCC3)c(=O)n1 | -6.0
COc1ccc(S(=O)(=O)Nc2ccc3c(c2)C(=O)N([C@H](C)CO)C[C@@H](C)[C@H](CN(C)Cc2ccc(C(F)(F)F)cc2)OCCCC[C@H](C)O3)cc1 | -100.7*
COc1cc(C(=O)NCCCCCC(=O)O)cc(OC)c1OC | 5.5
N#Cc1ccccc1-c1ccccc1C#N | 59.8
c1ccc(N2CCCN(Cc3ccc(-n4ccnc4)cc3)CC2)cc1 | 14.6
CN(C)c1ccc(C(=O)NCCCCCCC(=O)NO)cc1 | -88.4*!
COC(=O)c1sccc1NC(=O)Cn1nnc(-c2cccc(C(F)(F)F)c2)n1 | 36.1
COc1cccc(Cn2cc(NC(=O)C3(c4cc(C)cc(C)c4)CCOCC3)cn2)c1 | -3.9
CCC(CN1CCOCC1)Nc1nc(-c2ccc(OC)cc2)nc2ccccc12 (configuration not stated) | -48.5
CCS(=O)(=O)N1CC[C@@H]2CO[C@H](CN3CCN(C)CC3)[C@@H]2C1 | 0.0
O=C(CSc1nnc(-c2ccncc2)o1)c1ccccc1 | 27.6
Cc1n[nH]c(C)c1CCc1cc(=O)[nH]c(NC2CCN(Cc3ccccc3)CC2)n1 | 15.6
O=C(O)COCCN1CCN(C(c2ccccc2)c2ccc(Cl)cc2)CC1 (configuration not stated) | 18.2
COc1ccc(C)cc1-n1cnnc1C(C)OC (configuration not stated) | -22.9
CN1CCN(CCC=C2c3ccccc3Sc3ccc(S(=O)(=O)N(C)C)cc32)CC1 | 78.4
O=C(COc1ccccc1)N1CCc2c([nH]c3ccccc23)C1c1ccc(F)cc1 (configuration not stated) | -64.4
O=C(Cc1ccccc1)N1CCC2(CC1)COCCN(c1ncccn1)C2 | -62.5
CCS(=O)(=O)N1CCC2(CC1)OC(=O)C(C)=C2C(=O)NCCC1=CCCCC1 | 10.8
CC(C)c1nnc(NC(=O)COc2ccc3c(c2)OCO3)s1 | -84.6*
Cc1ccc(Nc2nc(C(=O)NCc3ccc(C)o3)nc3ccccc23)cc1 | -13.4
COc1cc(/C=C/C2=NNC(=O)CC2)cc(OC)c1OC | -97.4*
COc1ccccc1N1CCN(CC(=O)Nc2cn(C)nc2C)C(C)C1=O (configuration not stated) | 1.7
CC(C)(C)C1CCc2[nH]nc(C(=O)Nc3ccccc3OCc3ccccn3)c2C1 (configuration not stated) | -78.7*
COc1ccccc1C1=NOC(C)(C(=O)NCCc2nc(C(C)(C)C)cs2)C1 (configuration not stated) | 9.1
SMILES | Tgondii IFNg
O=C1COC2(CCN(c3ncccn3)CC2)CN1c1ccsc1 | 7.0
Cc1ccc(S(=O)(=O)N(C)c2cncc(C(=O)NCc3ccccn3)c2)cc1 | -1.0
CSc1ncc(C(=O)Nc2ccc(Oc3ccc4c(c3)OCO4)cc2)cn1 | -102.9*
CCn1nc(C(C)C)cc1C(=O)N1CC[C@@H](c2sccc2C)[C@H](O)C1 | -2.1
C=CCNC(=O)C1(Cc2ccc(-c3ccccc3F)cc2)CCCNC1 (configuration not stated) | -36.1
CN(c1ccccc1)c1ncnc2oc(-c3ccco3)c(-c3ccco3)c12 | 25.7
Cc1cccc(-c2ncc(CN3CCCC(Cn4ccnc4C)C3)cn2)c1 (configuration not stated) | -6.3
C=CCn1c(=O)c(C(=O)Nc2ccc(F)cc2F)c(O)c2ccccc21 | i
CC(C)CNC(=O)c1nc(-c2ccc(Cl)cc2)n2c1CCCCC2 | -100.4*
COc1cc2c(Oc3ccc4[nH]c(C)cc4c3F)ncnc2cc1OCCCN1CCCC1 | -59.4
COc1ccc(CNC(=O)c2nc(-c3ccc(C)cc3)n3c2CCCCC3)cc1 | -69.8
Cc1cc(C(=O)NC2(CN3CCOCC3)CCCC2)n[nH]1 | -5.5
CCOC(=O)c1nc(C)nc(Sc2ccc(Cl)cc2)c1C | 10.7
O=C(c1ccc2[nH]c3c(c2c1)CCCC3)N1CCOC2(CNCCOC2)C1 (configuration not stated) | 5.1
O=c1[nH]c2ccc(NCC#Cc3ccccc3)cc2[nH]1 | -83.5*
CCN(Cc1ccc(OC)cc1)C(=O)c1cnc(N2CCOCC2)nc1 | -2.1
Cc1ccc(NC(=O)Nc2ccc(C#N)cc2)cc1Cl | -70.6*
COCCN1CCc2nc(-c3cnn(C)c3)nc(NC3CC3)c2C1 | 78.2
CC(C)c1cccc(NC(=O)Cn2ncc3c(N4CCN(c5ccccn5)CC4)ncnc32)c1 | -92.9*
O=C(O)CCNC(=O)NC12CC3CC(CC(C3)C1)C2 | 24.1
C[C@H](CO)N1C[C@H](C)[C@@H](CN(C)C(=O)[C@H](Cc2ccccc2)N(C)C)OCc2ccccc2-c2c(n(C)c3ccccc23)C1=O | 33.2
CCN(Cc1ccc(OC)cc1)C(=O)c1ccc(-n2cnnc2)cc1 | 1.9
CCN1c2ccccc2-n2cccc2C12CCN(C(=O)Nc1ccccc1C(F)(F)F)CC2 | 185.0
CCCc1cc(=O)n2[nH]c(C(F)(F)F)c(-c3ccc(OC)cc3)c2n1 | -27.4
Oc1cc(-c2cccc(Cl)c2)cc2c1OCCN(CCn1cccc1)C2 | -0.9
SMILES | Tgondii IFNg
COc1ccc(CNc2nc(SCc3ccc(F)cc3)nc3ccccc23)cc1 | -69.9
c1ccc(Oc2nc(NCc3ccco3)nc(NCc3ccco3)n2)cc1 | -17.8
Cc1ccc(NC(=O)N2CCC(c3nc(C(=O)N4CCCC4)c(C)o3)CC2)cc1 | -41.1
COc1ccc(CCNC(=O)CN2CCN(c3cn[nH]c(=O)c3)CC2)cc1 | 6.1
Cc1oc(-c2ccc(C(=O)NC3CCCCCC3)cc2)nc1CN1CCc2ccccc21 | -93.0*
COc1cccc(CNC(=O)c2nc(Nc3ccc(F)cc3)c3ccccc3n2)c1 | 21.6
CC(C)CNC(=O)C1Cn2ccnc2C2(CCN(C(=O)C3CCOCC3)CC2)O1 (configuration not stated) | 13.0
CCc1cnc(C)nc1N1CCN(Cc2ccc3c(c2)OCO3)C(=O)C1 | -85.2*
CCOC(=O)N1CCC2(CC1)OC(=O)C(C)=C2C(=O)NCCN1CCCCCC1 | 55.7
Cc1ccc(NC(=O)c2nnn(Cc3nc(-c4cccc(Cl)c4)oc3C)c2C)cc1F | 76.7
COc1ccc(CN2C[C@@H]3CN(Cc4nccn4C)C[C@H]3C2=O)cc1 | -1.2
COc1ccc(OC)c(NC(=O)Nc2ccc(-c3nc(-c4ccccc4)co3)cc2)c1 | 33.5
CCOc1ccc(NC(=O)Cn2ncc3c(N4CCC(C)CC4)ncnc32)cc1 | -30.8
CC(=O)c1cc([N+](=O)[O-])c(Sc2ccc(F)cc2F)s1 | -71.6*
CC(C)c1nccc(C(=O)N2[C@@H]3CC[C@H]2CNC(=O)C3)n1 | -0.8
COc1ccc(C#Cc2ccc3c(c2)[C@H]2[C@H](CCN2C(=O)Nc2ccc(C(F)(F)F)cc2)[C@H](CO)N3C)cc1 | 6.7
Cn1nc(CN2CCCCC2)c2c1CN(C(=O)Nc1ccccc1)C2 | 0.5
CCn1nc(CNC(=O)c2cccc(C3CCNC3)c2)c2ccccc21 (configuration not stated) | -85.6*
CCC(C)(C)c1ccc2c(C(=O)N3C[C@@H](N)C[C@H]3C(=O)NC)csc2c1 | 11.5
Cc1cccc(-c2nc(Cn3c(=O)c4c(C)cc(C)nc4n(-c4ccccc4)c3=O)c(C)o2)c1 | 2.0
CCn1c(C)nc2cc(NC(=O)c3cnc(N4CCOCC4)nc3)ccc21 | -8.3
Cc1[nH]c2ccccc2c1C(=O)CSc1nc2ccccc2o1 | -38.6
CC(=O)OCC(=O)[C@H]1CC[C@H]2[C@@H]3CCC4=CC(=O)CC[C@]4(C)[C@H]3CC[C@]12C | -81.9*!
